# According to PubChem BioAssay (NCATS):
# Where “and” joins values, the source holds several entries; their conditions need not be identical. Equal values may be shown once. Results filed as inconclusive are left out. Entries that show only a call come without a potency. Some structures have more than one record in an assay (separate samples or runs), and their calls can disagree. Unmarked numbers belong to inactive results. Calls of active or inactive are those of the source. The call rests on the fitted dose curve; in most records, active means well fitted inhibition curve with a large enough effect; inconclusive means small, poorly fitted or top-dose-only effect; inactive means flat fitted curve, though single readings scatter.
# Key:
# JCK = experiment: qHTS profiling for inhibitors of Plasmodium falciparum proliferation (AID 504749); further: potency means the concentration at half of the fitted maximal effect; settings: P. falciparum in erythrocytes, SYBR Green DNA, 72 h; series mostly up to 28.7 µM
# In short: (§1)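 Readout was DNA-dye fluorescence from lysed cultures, ex 485/em 535 nm. Parasitized red cells had grown 72 h with compound; data scaled between 0.29 uM artemisinin and DMSO wells and corrected using vehicle-only plates.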
# N140 = experiment: as above; settings: P. falciparum in erythrocytes, SYBR Green DNA, 72 h; series mostly up to 28.7 µM
# In short: as §1
# P93_24 = experiment: as above; settings: P. falciparum in erythrocytes, SYBR Green DNA, 72 h; series mostly up to 28.7 µM
# In short: as §1
# P94_40 = experiment: as above; settings: P. falciparum in erythrocytes, SYBR Green DNA, 72 h; series mostly up to 28.7 µM
# In short: as §1
# PAD = experiment: as above; settings: P. falciparum in erythrocytes, SYBR Green DNA, 72 h; series mostly up to 28.7 µM
# In short: as §1
# PC15 = experiment: as above; settings: P. falciparum in erythrocytes, SYBR Green DNA, 72 h; series mostly up to 28.7 µM
# In short: as §1
# PC26 = experiment: as above; settings: P. falciparum in erythrocytes, SYBR Green DNA, 72 h; series mostly up to 28.7 µM
# In short: as §1
# PC49 = experiment: as above; settings: P. falciparum in erythrocytes, SYBR Green DNA, 72 h; series mostly up to 28.7 µM
# In short: as §1
# SC27B = experiment: as above; settings: P. falciparum in erythrocytes, SYBR Green DNA, 72 h; series mostly up to 28.7 µM
# In short: as §1
# TAB109 = experiment: as above; settings: P. falciparum in erythrocytes, SYBR Green DNA, 72 h; series mostly up to 28.7 µM
# In short: as §1
# TAB113 = experiment: as above; settings: P. falciparum in erythrocytes, SYBR Green DNA, 72 h; series mostly up to 28.7 µM
# In short: as §1
# TAB165 = experiment: as above; settings: P. falciparum in erythrocytes, SYBR Green DNA, 72 h; series mostly up to 28.7 µM
# In short: as §1
# W2 = experiment: as above; settings: P. falciparum in erythrocytes, SYBR Green DNA, 72 h; series mostly up to 28.7 µM
# In short: as §1
# CRL-7250 = normal cell line; experiment: Cytotoxic Profiling of Annotated Libraries Using Quantitative High-Throughput Screening (AID 1296008); settings: Five cell lines viability, CellTiter-Glo ATP luminescence, 48-72 h; max response: active compounds read low; further: potency means the concentration at half of the fitted maximal effect
# In short: (§2)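 Cells exposed to compounds for 48 or 72 hr at 37 degrees Celsius. Viability read as ATP-coupled luminescence with CellTiter-Glo after 10 min at room temperature.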
# HEK293 = experiment: as above; settings: Five cell lines viability, CellTiter-Glo ATP luminescence, 48-72 h; max response: active compounds read low
# In short: as §2
# HaCat [1] = experiment: as above; settings: Five cell lines viability, CellTiter-Glo ATP luminescence, 48-72 h; max response: active compounds read low
# In short: as §2
# KB-3-1 = experiment: as above; settings: Five cell lines viability, CellTiter-Glo ATP luminescence, 48-72 h; max response: active compounds read low
# In short: as §2
# NIH3T3 = experiment: as above; settings: Five cell lines viability, CellTiter-Glo ATP luminescence, 48-72 h; max response: active compounds read low
# In short: as §2
# HACAT [2] = experiment: qHTS assay to identify novel small-molecules to repurpose for Merkel cell carcinoma treatment (AID 1296009); settings: MCC and control cell lines, CellTiter-Glo viability, 72 h; at 44.8 µM (top of the series) unless noted
# In short: (§3)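 Cells were incubated with compound for 72 hr at 37 degree celsius before CellTiter-Glo addition. Luminescence was normalized with no-cell wells as full cytotoxicity and DMSO as baseline.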
# HEK293T = experiment: as above; settings: MCC and control cell lines, CellTiter-Glo viability, 72 h; at 44.8 µM (top of the series) unless noted
# In short: as §3
# Further: nearly all actives have a fitted effect of over 60% in size.
smiles,measurement,setting,value
Cc1ccc(C)c(OCCCC(C)(C)C(=O)O)c1,Potency,JCK,inactive
same,Potency,N140,inactive
same,Potency,P93_24,inactive
same,Potency,P94_40,inactive
same,Potency,PAD,inactive
same,Potency,PC15,inactive
same,Potency,PC26,inactive
same,Potency,PC49,inactive
same,Potency,SC27B,inactive
same,Potency,TAB109,inactive
same,Potency,TAB113,inactive
same,Potency,TAB165,inactive
same,Potency,W2,inactive
same,max response,CRL-7250,-2.44%
same,outcome,CRL-7250,inactive
same,max response,HEK293,4.9% and 0.17%
same,max response,HaCat [1],3.97%
same,outcome,HaCat [1],inactive
same,max response,KB-3-1,8.09% and 8.97%
same,max response,NIH3T3,-1.31% and 0.244%
same,outcome,HACAT [2],inactive
CS(=O)(=O)OCCCCOS(C)(=O)=O,Potency,JCK,inactive
same,Potency,N140,inactive
same,Potency,P93_24,inactive
same,Potency,P94_40,inactive
same,Potency,PAD,inactive
same,Potency,PC15,inactive
same,Potency,PC26,inactive
same,Potency,PC49,inactive
same,Potency,SC27B,inactive
same,Potency,TAB109,inactive
same,Potency,TAB113,inactive
same,Potency,TAB165,inactive
same,Potency,W2,inactive
same,max response,CRL-7250,-2.55%
same,outcome,CRL-7250,inactive
same,max response,HEK293,-5.94%
same,outcome,HEK293,inactive
same,max response,HaCat [1],-18.7%
same,outcome,HaCat [1],inactive
same,max response,KB-3-1,2.33% and 4.33%
same,max response,NIH3T3,-7.8% and -0.608%
same,outcome,HACAT [2],inactive
same,outcome,HEK293T,inactive
CC(C)[C@H](N)C(=O)OCCOCn1cnc2c(=O)[nH]c(N)nc21,Potency,JCK,inactive
same,Potency,N140,inactive
same,Potency,P93_24,inactive
same,Potency,P94_40,inactive
same,Potency,PAD,inactive
same,Potency,PC15,inactive
same,Potency,PC26,inactive
same,Potency,PC49,inactive
same,Potency,SC27B,inactive
same,Potency,TAB109,inactive
same,Potency,TAB113,inactive
same,Potency,TAB165,inactive
same,Potency,W2,inactive
same,max response,CRL-7250,-3.66% and 1.07%
same,max response,HEK293,4.44%
same,outcome,HEK293,inactive
same,outcome,HaCat [1],inactive
same,max response,KB-3-1,10.2%
same,outcome,KB-3-1,inactive
same,outcome,NIH3T3,inactive
same,outcome,HACAT [2],inactive
same,outcome,HEK293T,inactive
CC(=O)Nc1ccc(O)cc1,max response,CRL-7250,-5.95%
same,outcome,CRL-7250,inactive
same,max response,HEK293,1.48%
same,outcome,HEK293,inactive
same,max response,HaCat [1],-8.57%
same,outcome,HaCat [1],inactive
same,max response,KB-3-1,23.8% and 2.6%
same,max response,NIH3T3,-5.84%
same,outcome,NIH3T3,inactive
same,outcome,HACAT [2],inactive
same,outcome,HEK293T,inactive
CCC1=C(C)CN(C(=O)NCCc2ccc(S(=O)(=O)NC(=O)NC3CCC(C)CC3)cc2)C1=O (stereo not given),Potency,JCK,inactive
same,Potency,N140,inactive
same,Potency,P93_24,inactive
same,Potency,P94_40,inactive
same,Potency,PAD,inactive
same,Potency,PC15,inactive
same,Potency,PC26,inactive
same,Potency,PC49,inactive
same,Potency,SC27B,inactive
same,Potency,TAB109,inactive
same,Potency,TAB113,inactive
same,Potency,TAB165,inactive
same,Potency,W2,inactive
same,max response,CRL-7250,0.534% and 4.01%
same,outcome,CRL-7250,inactive
same,outcome,HEK293,inactive
same,outcome,HaCat [1],inactive
same,max response,KB-3-1,-10.1% and -9.63%
same,max response,NIH3T3,0.91%
same,outcome,NIH3T3,inactive
same,outcome,HACAT [2],inactive
same,outcome,HEK293T,inactive
Cc1nc(-c2ccc(OCC(C)C)c(C#N)c2)sc1C(=O)O,max response,CRL-7250,2.28%
same,outcome,CRL-7250,inactive
same,max response,HEK293,-1.16% and -8.21%
same,max response,HaCat [1],0.712%
same,outcome,HaCat [1],inactive
same,max response,KB-3-1,3.2%
same,max response,NIH3T3,4.8%
same,outcome,NIH3T3,inactive
same,outcome,HACAT [2],inactive
COc1cc2nc(N3CCN(C(=O)C4CCCO4)CC3)nc(N)c2cc1OC (stereo not given),max response,CRL-7250,-10.4%
same,outcome,CRL-7250,inactive
same,max response,HEK293,-14.3% and 0.884%
same,max response,HaCat [1],3.43% and -0.464%
same,max response,KB-3-1,-10.1% and 5.78%
same,max response,NIH3T3,-4.15% and -2.16%
Cc1c(C(=O)NN2CCCCC2)nn(-c2ccc(Cl)cc2Cl)c1-c1ccc(Cl)cc1,Potency,JCK,inactive
same,Potency,N140,8.91 µM (active)
same,Potency,P93_24,10 µM (active)
same,Potency,P94_40,11.2 µM (active)
same,Potency,PC26,16.9 µM (active)
same,Potency,SC27B,10 µM (active)
same,Potency,TAB165,10 µM (active)
same,Potency,W2,6.75 µM (active)
same,max response,CRL-7250,-1.95%
same,outcome,CRL-7250,inactive
same,Potency,HEK293,26.4 µM (active)
same,outcome,HaCat [1],inactive
same,max response,KB-3-1,-25.1%
same,max response,NIH3T3,0.216%
same,outcome,NIH3T3,inactive
same,outcome,HACAT [2],inactive
CCCS(=O)c1ccc2nc(NC(=O)OC)[nH]c2c1 (stereo not given),Potency,CRL-7250,21.1 µM (active)
same,max response,CRL-7250,-27.5%
same,Potency,HEK293,23.7 µM (active)
same,Potency,KB-3-1,20.6 µM (active)
same,max response,NIH3T3,-29.9%
COC(=O)N[C@H](C(=O)N[C@@H](Cc1ccccc1)[C@@H](O)CN(Cc1ccc(-c2ccccn2)cc1)NC(=O)[C@@H](NC(=O)OC)C(C)(C)C)C(C)(C)C,max response,CRL-7250,-0.779%
same,max response,HEK293,-5.2%
same,outcome,HEK293,inactive
same,max response,HaCat [1],-5.76%
same,outcome,HaCat [1],inactive
same,max response,KB-3-1,5.51% and -5.77%
same,max response,NIH3T3,0.751% and -1.44%
same,outcome,HACAT [2],inactive
same,outcome,HEK293T,inactive
Clc1ccc(C(Cn2ccnc2)OCc2ccsc2Cl)c(Cl)c1 (stereo not given),Potency,JCK,5.01 µM (active)
same,Potency,N140,2.82 µM (active)
same,Potency,P93_24,2.24 µM (active)
same,Potency,P94_40,4.47 µM (active)
same,Potency,PAD,1 µM (active)
same,Potency,PC15,4.47 µM (active)
same,Potency,PC26,3.38 µM (active)
same,Potency,PC49,4.47 µM (active)
same,Potency,SC27B,2 µM (active)
same,Potency,TAB109,5.01 µM (active)
same,Potency,TAB113,4.47 µM (active)
same,Potency,TAB165,1 µM (active)
same,Potency,W2,1.69 µM (active)
same,max response,CRL-7250,1.94%
same,outcome,CRL-7250,inactive
same,max response,HaCat [1],-18.6% and -23.1%
same,max response,KB-3-1,-26.3% and -17.4%
CC1=C(C)C(=O)C(C(CCCCCC(=O)O)c2ccccc2)=C(C)C1=O (stereo not given),Potency,JCK,inactive
same,Potency,P93_24,inactive
same,Potency,P94_40,inactive
same,Potency,PAD,inactive
same,Potency,PC15,inactive
same,Potency,PC49,inactive
same,Potency,TAB109,inactive
same,Potency,TAB113,inactive
same,Potency,CRL-7250,5.31 µM (active)
same,max response,CRL-7250,0.243%
same,max response,HEK293,-12.9%
same,outcome,HEK293,inactive
same,max response,HaCat [1],-5.06%
same,outcome,HaCat [1],inactive
same,max response,KB-3-1,6.39%
same,max response,NIH3T3,2.25%
same,outcome,NIH3T3,inactive
same,outcome,HACAT [2],inactive
same,outcome,HEK293T,inactive
